# Data from PubChem BioAssay AID2685 (National Center for Advancing Translational Sciences (NCATS), 2010).
# The whole screen tested about 320,000 compounds, of which about 2,100 (0.66%) were called active. Inconclusive results (about 53%) are left out. Calls come from the whole dose curve; as a rule, active = well fitted inhibition curve with a large enough effect in the signal ratio, with a control signal flat (not every such curve was filed as active); inconclusive = small, poorly fitted or top-dose-only effect, or effect the other way, or a change in a side signal; inactive = flat fitted curve, though single readings scatter; the % refers to the signal ratio. The list comes from a sample in which actives are over-represented; it also holds similar structures and randomly drawn compounds.
# Assay: qHTS Assay for Lipid Storage Modulators in Drosophila S3 Cells;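 for cell number change: cells counted by Cell Tracker Red CMTPX staining in the red channel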; for lipid storage change, negative = inhibition: % is set by controls: 0 for no effect and ±100 for the full control effect
# Settings: BODIPY lipid droplet fluorescence, 18-24 h, cells fed with added oleic acid; cell number change: measured here: cell count max response; series mostly up to 46.1 µM; lipid storage change, negative = inhibition: at the top concentration
# Method in brief: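 Drosophila S3 cells loaded with oleic acid (400 uM, as added) and compounds at several concentrations; lipid droplets imaged by 488-nm laser-scanning cytometry, 500–530 nm intensity and object ratio to cell channel. Percent activity normalized to 20 uM Triacsin C.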
# Potency is the fitted concentration of half-maximal effect.
SMILES,outcome,cell number change,Potency,"lipid storage change, negative = inhibition"
O=C(COc1cccc(-n2cnnn2)c1)Nc1ccccc1,inactive,-12.3%,,
COc1ccc2[nH]c(C(=O)O)c(CCN3C(=O)c4ccc(C(=O)O)cc4C3=O)c2c1,inactive,,,
Cc1ccc(C)c(OCCC(=O)Nc2cccc(S(=O)(=O)N3CCCCC3)c2)c1,,-9.88%,7.31 µM (active),
O=c1cc(N2CCc3ccccc3C2)[nH]c(=O)n1-c1ccc(Br)cc1,inactive,,,
O=C(Nc1ccc(C(=O)N2CCCCC2)cc1)Nc1cccc(Cl)c1,,,13 µM (active),
CC(C)C(=O)Nc1cc(=O)[nH]c2ncnn12,,-10.1%,5.8 µM (active),
CCOc1ccc(NC(=O)CCN2CCCCC2)cc1,,9.23%,,-2.95% (inactive)
O=C(O)c1ccccc1C(=O)N1CCN(C(=O)c2ccccc2Cl)CC1,inactive,18.7%,,
CCn1c2ccc(C)cc2c2nc3cc(C(=O)O)ccc3nc21,,-5.53%,,-18% (inactive)
O=C(Nc1ccc(F)cc1)N1CCCN(c2ccc(C(F)(F)F)cn2)CC1,,-1.28%,,5.76% (inactive)
CCc1ccccc1Nc1nc(N)nc(COC(=O)CCS(=O)(=O)c2ccccc2)n1,,,,28.2% (inactive)
COc1ccccc1C(=O)Nc1cccc(N(C)S(C)(=O)=O)c1,,-2.55%,,8.7% (inactive)
Cc1cc2occ(CC(=O)Nc3nccs3)c2cc1C(C)C,inactive,,,
CCCn1c(N)c(N(CCOC)C(=O)/C=C/c2ccc(C(=O)OC)cc2)c(=O)[nH]c1=O,,-4.64%,,-7.54% (inactive)
C=CCOc1ccc(/C=N/N2C(=O)C(CC(=O)Nc3ccc(F)cc3F)SC2=NC)cc1 (centres undefined),,23%,18.4 µM (active),
O=C(NC(Cc1c[nH]c2ccccc12)C(=O)O)c1ccc(F)cc1 (centres undefined),,-8.38%,,-8.21% (inactive)
Cc1ccc(-n2c3c(c(=O)[nH]c2=O)C(NS(=O)(=O)c2ccc(C)cc2)(C(F)(F)F)C(=O)N3)cc1 (centres undefined),,-0.886%,,7.88% (inactive)
O=C(OCc1ccc(Cl)c(Cl)c1)c1ccc[nH]1,,0.855%,,-19.8% (inactive)
CC(=O)Nc1ccc(S(=O)(=O)Nc2nnc(C3CCCCC3)s2)cc1,,6.53%,3.66 µM (active),
CC[n+]1c(S(=O)(=O)[O-])ccc2ccc(C)cc21,,3.16%,,0.898% (inactive)
Cc1ccc(S(=O)(=O)N2CCc3c2cc([N+](=O)[O-])cc3[N+](=O)[O-])cc1,inactive,25.6%,,
CCOc1ccccc1CN1CCNC(=O)C1CC(=O)NCCc1ccccn1 (centres undefined),,-15.8%,,-15.3% (inactive)
O=C(Nc1cccc(S(=O)(=O)N2CCCC2)c1)c1cccc(S(=O)(=O)N2CCOCC2)c1,,-9.73%,1.84 µM (active),

SMILES,outcome,cell number change,Potency,"lipid storage change, negative = inhibition"
CCC(Sc1nc2ccccc2c(=O)[nH]1)C(=O)O (centres undefined),,-2.97%,,10.3% (inactive)
CC1(C)CC(=O)CC(C)(C)N1OC(=O)c1ccccn1,,,32.6 µM (active),
CCOC(=O)C(C)(C)N(Cc1cccc(C)c1)S(=O)(=O)c1ccc(Cl)c([N+](=O)[O-])c1,,-21.7%,16.4 µM (active),
CC(=O)C1=NN(c2ccc(Cl)cc2)C(c2ccc3c(c2)OCO3)N(C(C)=O)N1C (centres undefined),,4.72%,,10.1% (inactive)
CC(=O)c1ccc(N2CCN(S(=O)(=O)c3ccc(-c4cc(C)no4)s3)CC2)cc1,inactive,,,
COCCNC(=O)CCCn1c(=O)c2cc(OC)c(OC)cc2n(CC(=O)c2ccc(Cl)cc2)c1=O,,-4.78%,,-0.141% (inactive)
Cc1ccccc1C(=O)N1CCN(c2ccc(NC(=O)c3cccnc3)cc2)CC1,inactive,24.6%,,
CC1(C)Cc2c(cnn2-c2ccccc2)C(NC(=O)C2(C(N)=O)CC2)C1 (centres undefined),,8.69%,,-9.11% (inactive)
CCN(C(=O)COC(=O)CCOc1ccccc1)c1c(N)n(Cc2ccccc2)c(=O)[nH]c1=O,,3.61%,,6.7% (inactive)
COc1cc2c(cc1OC)C(c1cccc([N+](=O)[O-])c1)NC(=O)C2 (centres undefined),inactive,-2.94%,,
Cc1ccc(/C=C/C(=O)N(Cc2cccs2)C2CCS(=O)(=O)C2)cc1 (centres undefined),inactive,11.3%,,
O=C(COC(=O)c1ccc(Cl)c(S(=O)(=O)N2CCCCC2)c1)NCC1CCCO1 (centres undefined),,18.1%,,7.99% (inactive)
Cc1ccc(S(=O)(=O)N(CC(=O)NC2CC2)c2ccc(C)c(Cl)c2)cc1,inactive,,,
COc1cc(S(=O)(=O)N2CCOCC2)ccc1NC(=O)COC(=O)c1ccccn1,,9.96%,,-3.84% (inactive)
O=C(CN1CCN(Cc2ccccc2)CC1)N1CCN(c2ccccc2)CC1,inactive,9.09%,,
COc1cccc(N2CCN(c3nc(C)cc(=O)[nH]3)CC2)c1,,15.9%,,-16.9% (inactive)
O=C(Nc1cccc(Cl)c1)c1cc2c(=O)n3ccccc3nc2s1,,1.29%,,-9.52% (inactive)
COc1cccc(NC(=O)C(C)Sc2nnc(C3CC3)n2C2CC2)c1 (centres undefined),,-1.32%,,-7.9% (inactive)
Cc1c(OCC(=O)NCC(O)c2ccccc2)ccc2c(-c3ccccc3)cc(=O)oc12 (centres undefined),,-9.69%,16.4 µM (active),
O=C(Nc1ccon1)c1ccccc1F,,-7.37%,23.1 µM (active),
O=C(CN1C(=O)NC2(CCCC2)C1=O)N1CCN(Cc2ccccc2)CC1,,0.232%,,-0.737% (inactive)
O=C(NCCO)C1(c2ccc(Cl)cc2)CCCC1,,-14.3%,20.6 µM (active),
O=C(Nc1cccc(NC(=O)c2ccccc2[N+](=O)[O-])n1)c1ccccc1[N+](=O)[O-],,-14.1%,,-1.54% (inactive)
